Pf Dd2 inh: Plasmodium falciparum Dd2 growth inhibition. P. falciparum Dd2 growth, SYBR Green, 72 h. Potency, µM (top dose mostly 28.9 µM), for the others: at the top dose activity, negative = inhibition, most hits filed as inhibitors. 4.3% of 120,000 active. AID 1347417; active means well fitted inhibition curve with a large enough effect;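 further: plate controls were DMSO vehicle for no effect and reference drug for full effect; nearly all actives have a fitted effect of over 65% in size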
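Readout: SYBR Green fluorescence, 485 nm excitation, 535 nm emission, after ~16 h lysis at 37C. Before that, Dd2-infected red cells (2.5% hematocrit) grew 72 h with compound, 29 uM top final concentration.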
An asterisk follows results filed as active; i = inactive; [ ] = remark or other dose. The sample as a whole holds a higher share of hits than the screen did. Potency means the concentration at half of the fitted maximal effect.

SMILES | Pf Dd2 inh
CN(C)C[C@@H]1CN(C)C[C@H]1NC(=O)c1ccc(Cn2ccnc2)o1 | -6%
COc1ccc(Nc2nc(-c3c(C)noc3C)cc3cc(CO)oc23)cc1OC | 7.9µM*
COc1ccc(CNc2nc(SCc3ccccc3Cl)nc3ccccc23)cc1 | i
Cc1ccc(CNC(=O)c2ccc(Cn3c(SCc4ccccc4F)nc4cccnc43)cc2)cc1 | i
CC1(C)CN(C(=O)c2ncc(F)cc2F)CCC1(O)CN1CCOCC1 (stereo not drawn) | 11%
O=C1Nc2ccc(-c3ccc4c(c3)OCO4)cc2C(=O)N2CCN(C(=O)COc3ccccc3)C[C@H]12 | i
COCCN1CCCCCC(O)c2cc(C(=O)NCCc3c[nH]c4ccccc34)ccc21 (stereo not drawn) | 5µM*
Cn1ncc(N2CCC(C(=O)N3CCc4ccccc4C3)C2)cc1=O (stereo not drawn) | 8%
CN(C(=O)CSc1nnc(-c2ccc([N+](=O)[O-])cc2)o1)C1CCCCC1 | 23%
COc1ccccc1CNC[C@H]1Cn2c(-c3cccc(Cl)c3)cnc2CO1 | 13µM*
COc1ccc(NC(=O)c2nnn(CC(=O)Nc3c(C)cc(C)cc3C)c2N)cc1OC | 34%
O=C(NCc1cccnc1)C1=NOC2CN(C(=O)C3CC3)CC12 (stereo not drawn) | 12%
CCOC(=O)c1cccc(NC(=O)C2CCCN(c3nnc(C)c4c(C)n(-c5ccccc5)nc34)C2)c1 (stereo not drawn) | i
Cc1nn(-c2ccc(C(C)(C)C)cc2)c(C)c1[C@@H]1C=C[C@@H](NC(=O)CC2(CC(=O)O)CCCC2)C1 | 4%
CCOc1ccccc1NC(=O)c1c(NCc2ccc(C)o2)sc2c1CCC(C)C2 (stereo not drawn) | 44%
O=C1c2cnc(-c3ccncc3)nc2OCCN1Cc1ccc(F)cc1F | -28%[44.1 µM]
O=C(Nc1ccccc1F)N1CCC(N2C(=O)C3(CCCCC3)C2c2ccccc2)CC1 (stereo not drawn) | i
COc1ccccc1C(=O)Nc1ccnn1C1CCN(c2cnccn2)CC1 | -14%
Cc1cc(Br)ccc1NC(=O)C[C@H]1NC(=O)c2ccccc2NC1=O | -14%
COc1cccc2sc(N(Cc3cccnc3)C(=O)c3ccc(S(=O)(=O)N(C)C)cc3)nc12 | -21%
CCCCc1ccc(C(=O)Nc2ccc3nc(N4CCN(CC)CC4)cc(C)c3c2)cc1 | 4.5µM*
CC(NC(=O)c1ccc2nc(CCc3ccccc3)oc2c1)c1ccccc1 (stereo not drawn) | -22%
CCOc1ccc(CNC(=O)c2[nH]c3ccccc3c2Sc2ccc(C)cc2)cc1 | -5%
Cn1cccc1C(=O)N1C[C@@H](NC(=O)NC2CCCCC2)C[C@H]1C(=O)N[C@H](Cc1c[nH]c2ccccc12)C(N)=O | i
CN(CCC(O)c1ccccc1)Cc1cn(-c2ccccc2)nn1 (stereo not drawn) | 8.9µM*
SMILES | Pf Dd2 inh
COc1cccc(-c2nnnn2[C@H]2CO[C@H]3[C@@H]2OC[C@@H]3NC(=O)c2ccccc2)c1 | -7%[44.1 µM]
CS(=O)(=O)N1C[C@H]2CCN(Cc3ccc(Cl)cc3F)C[C@H]21 | 7%
CCOC(=O)C1(Cc2cccc(Cl)c2)CCCN(C(=O)c2csc(C(C)=O)c2)C1 (stereo not drawn) | i
CC1=C(C(=O)Nc2ccc(C)cc2C)C(c2ccc(Cl)cc2)n2nc(C(=O)OC(C)C)nc2N1 (stereo not drawn) | -5%
COc1cccc(CN2CCc3c(cc(C(=O)NCc4ccccn4)n3C)C2)c1 | 0.89µM*
COc1ccc(S(=O)(=O)N2CCCN(C)c3ccccc32)cc1 | -26%
O=C(CSc1nc2c([nH]c3ccccc32)c(=O)n1-c1ccccc1)Nc1ccccc1C(F)(F)F | 28%
COCc1nncn1C1CCN(C(=O)c2ccc(C)s2)CC1 | -2%
CCC(C(=O)N1CCN(c2ccccc2)CC1)n1c(C)c2cnn(-c3ccccc3)c(=O)c2c1C (stereo not drawn) | 11µM*
COc1ccc(Cn2c(C3CCN(C(=O)Cc4cccc(C)c4)CC3)n[nH]c2=O)cc1 | -4%
COc1cccc(CC(=O)N2CCCn3nc(C)c(-c4ccccc4-c4ccccc4)c32)c1 | 10µM*
COc1cccc(NC(=O)O[C@@H]2CC[C@]3(C)C(CC[C@@H](O)[C@H]3CC(=O)N3CC[C@H](NC(C)=O)C3)[C@]2(C)CO)c1 (stereo partly drawn) | -4%
CCn1nc(CC(C)C)cc1C(=O)N1CCN(c2nc(C)cc(C)n2)CC1 | -8%
COc1ccc(CN(Cc2ccco2)c2cnc(S(C)(=O)=O)nc2C(=O)Nc2ccc(C)cc2C)cc1 | -1%
CC(C)CCN1CCn2c(nnc2-c2ccc(Cl)cc2)C1 | 1%
COCCN1CCCCCC(O)c2cc(C(=O)NCCCN3CCCc4ccccc43)ccc21 (stereo not drawn) | -20%
CCn1ccc(C(=O)N2CCC3(CC2)CC(OCC2CC2)CCO3)n1 (stereo not drawn) | 24%
COCCn1ncc(N2CCCC(CC(=O)NCCc3ccccc3)C2)cc1=O (stereo not drawn) | -17%
CCCNC(=O)N(C1CCOCC1)C1CCN(C(=O)c2ccc(OC)nc2OC)CC1 | i
Cc1ccccc1Nc1sc(C(=O)c2ccc3c(c2)OCO3)c(N)c1S(=O)(=O)c1ccccc1 | -17%
CN(C(=O)C1CC1)C1CCc2ccccc21 (stereo not drawn) | -12%[44.1 µM]
CC(=O)N1Cc2ccccc2OC2(CCN(C(=O)CN(C)C)CC2)C1 | 15%
O=C(NCc1ccccn1)C1CCN(c2nccc(-c3cccnc3)n2)CC1 | -13%
CCOC(=O)C1CCN(C(=O)c2c[nH]c3ncccc23)CC1 | 0%[44.1 µM]
CSc1ccc(-c2noc(-c3nnn4c3COC(c3ccc(Cl)cc3)C4)n2)cc1 (stereo not drawn) | i
SMILES | Pf Dd2 inh
CC(C)CC(NC(=O)C1=NNC(=O)CC1)c1nnc2n1CCNCC2 (stereo not drawn) | 1%
Cn1nccc1C(=O)NCC1CCCCC(=O)N1 (stereo not drawn) | i
O=C(c1ccoc1)N1CCCC(CN2CCCC2)CC1 (stereo not drawn) | -20%
CC(C)(C)c1ccc(NC(=O)O[C@@H]2CO[C@H]3[C@@H]2OC[C@@H]3Nc2nccc(C(C)(C)C)n2)cc1 | i
Cc1cc(CN2CCCC23CCN(c2nc4ccccc4o2)CC3)on1 | -16%
Cc1ccc(C(=O)Nc2nc3n(n2)C(c2ccc(F)cc2)C=C(c2ccccc2)N3)cc1 (stereo not drawn) | 6.3µM*
Cc1nnc(CN2CCN(C)C3(CCC(=O)N(CC(=O)O)CC3)C2)o1 (stereo not drawn) | -8%
CC(=O)Nc1ccc(CN2CCCC3(CN[S+](=O)([O-])c4ccccc4N3)C2)cc1 (stereo not drawn) | -18%
O=C(CN1CCCCCC1)N1CCC2(CC1)CN(Cc1ccccc1)CC2CO (stereo not drawn) | i
Cc1ccc(S(=O)(=O)Nc2cccn3nc(C4CCC4)nc23)cc1 | -21%
CC(C)(C)c1ccc(CN(Cc2ccco2)c2cnc(S(C)(=O)=O)nc2C(=O)Nc2ccc(F)cc2)cc1 | 7.9µM*
O=C1CC(c2ccccc2)N(C(=O)CNC(=O)c2ccc3cc[nH]c3c2)CCCCCN1 (stereo not drawn) | 10µM*
COc1ccccc1NC(=O)CSC1=Nc2ccccc2C2=NC(CC(=O)NCc3ccccc3)C(=O)N12 (stereo not drawn) | 97%
O=C(CCc1nc2ccccc2[nH]c1=O)N1CCN(CCn2cncn2)CC1 | 9%
COCc1nncn1C1CCN(S(=O)(=O)c2ccccc2)CC1 | -13%
O=C(Cc1ccccc1)N1CCC2(CC(c3cccnc3)=NO2)C1 (stereo not drawn) | 12%
CCC1CCCCN1CCCNC(=O)c1cc2c(Cl)nc3ccc(C)cc3c2s1 (stereo not drawn) | 3.5µM*
CC1=NOC2(CCN(Cc3ccc(N(C)C)cc3)CC2)C1 | 10µM*

Source: PubChem BioAssay (National Center for Advancing Translational Sciences (NCATS))
